# Measurements from PubChem BioAssay AID686978 (National Center for Advancing Translational Sciences (NCATS), 2013).
# Among all 420,000 compounds or so, about 64,000 (15%) were called active. Inconclusive results (about 27%) are left out. Calls follow the shape of the dose curve; as a rule, active = well fitted inhibition curve with a large enough effect; inconclusive = small, poorly fitted or top-dose-only effect; inactive = flat fitted curve, though single readings scatter. Only a sample is shown.
# Assay: qHTS for Inhibitors of human tyrosyl-DNA phosphodiesterase 1 (TDP1): qHTS in cells in absence of CPT; also: nearly all actives have a fitted effect of over 55% in size
# Details: DT40 Tdp1-/- hTDP1 cells, no CPT, ATP luminescence, 48 h; activity change, negative = growth inhibition: at 46.2 µM (top of the series)
# Procedure, shortened: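 Growth of hTDP1-complemented DT40 Tdp1-knockout cells is measured by ATP luminescence after at least 48 hr compound exposure at 37 °C, with DMSO substituting for the 20 nM CPT used in the parallel screen.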
# % is scaled to controls: 0 for no effect and ±100 for the full control effect; potency is read from the fitted curve at half-maximal effect.
Structure (SMILES),"activity change, negative = growth inhibition",Potency
CCc1ccccc1N(C)C(=O)C1CCCN(c2ncnc3onc(-c4ccc(F)cc4)c23)C1 (centres undefined),–,11.6 µM (active)
COCCNC(=O)CN1C(=O)CSc2ncccc21,0.779% (inactive),–
COc1ccc(N(C(=O)c2snc(C(N)=O)c2N)C(C(=O)NC2CCCC2)c2ccco2)cc1OC (centres undefined),-1.62% (inactive),–
O=C(NC1CCCCC1)n1c(=O)oc2cc(S(=O)(=O)N3CCCCC3)ccc21,-4.25% (inactive),–
CC(=O)c1cc(C#N)c(SCC(=O)C(C)(C)C)nc1C,–,3.16 µM (active)
CC/C(=N\NC(=S)NC(C)C)c1ccc(OC(F)F)cc1,–,16.4 µM (active)
CC(C)[C@H](NC(=O)N1CCn2c1nc1ccccc12)C(=O)NC1CC1,-17.3% (inactive),–
Cc1nc2ccc(NC(=O)C3CCCCC3)cc2s1,-29.1% (inactive),–
CCOC(=O)c1cc(-c2sc(NC(=O)c3ccccc3)nc2C)n(-c2ccc(Br)cc2)n1,–,25.9 µM (active)
COc1ccc(S(=O)(=O)Nc2ccc(F)cc2)c(C)c1C,-21.2% (inactive),–
COC(C[C@H](O)CC(=O)[C@@H](C)OCc1ccccc1)OC,-3.29% (inactive),–
CN1CCN(C(=O)CCc2nc(-c3ccc(Cl)cc3)no2)CC1,-11.7% (inactive),–
O=C(C1=C(O)C(=O)N(CCOCCO)C1c1ccccn1)c1cccs1 (centres undefined),0.178% (inactive),–
COc1ccc(C(=O)NNC(=O)c2cnccn2)cc1[N+](=O)[O-],-8.01% (inactive),–
CC1C(=O)Nc2ccccc2N1C(=O)c1c(F)cccc1F (centres undefined),-18.1% (inactive),–
O=C(Nc1c[nH]c(=O)[nH]c1=O)OCc1ccccc1,-22.5% (inactive),–
CCOC(=O)COc1cc(O)c2c(=O)cc(-c3ccccc3)oc2c1,-1.32% (inactive),–
O=C(NNC(=S)Nc1ccc(Br)cc1Cl)c1ccco1,-8.5% (inactive),–
COc1ccc(CNC(=O)c2ccc(Br)s2)cc1OC,-11.8% (inactive),–
OC[C@H]1O[C@@H](c2nc(-c3nc(-c4ccc(F)cc4)no3)cs2)[C@H](O)[C@@H](O)[C@H]1O,-1.45% (inactive),–
O=S(=O)(NC1CC1)c1ccc(Cl)cc1,1.98% (inactive),–
Cc1ccc(-c2ccc(=O)n(CC(=O)NCCCN3CCCCC3)n2)cc1,-4.15% (inactive),–
CCC1(C2CCN(C(=O)c3cccc(F)c3F)CC2)NC(=O)N(CCc2scnc2C)C1=O (centres undefined),-4.82% (inactive),–
Cc1nnc(SCC(=O)NCCOc2ccc(Cl)cc2)n1-c1ccccc1,-22.3% (inactive),–
CC(=O)OC1CCC2(O)CC1(C)CCC1C2CC1(C)C (centres undefined),-13.3% (inactive),–

Structure (SMILES),"activity change, negative = growth inhibition",Potency
O=C(O)c1ccc(Cn2cnc3c(=S)nc[nH]c32)cc1,3.13% (inactive),–
COC(=O)c1c(NC(=O)COc2ccc(Cl)cc2Cl)sc2c1CC(C)(C)NC2(C)C,–,8.2 µM (active)
C=CCN1CCN(C(=O)CCCc2ccccc2)CC1,3.73% (inactive),–
Cc1c(Cl)cccc1NC(=O)C1CCCN(c2ncnc3onc(C)c23)C1 (centres undefined),–,6.51 µM (active)
COc1ccc(NC(=O)CNC(=O)Cc2ccccc2)cc1OC,-1.15% (inactive),–
CC(=O)NC(Cc1ccc(F)c(F)c1)C(=O)NC1CCN(C(=O)c2ccc(C)cc2)CC1 (centres undefined),-5.08% (inactive),–
Cc1ccc(S(=O)(=O)N2CCC(N3CCCCCC3)CC2)cc1,-12.8% (inactive),–
CCOc1ccc(OCC(=O)OC(C)C(=O)NC2CCCCC2C)cc1 (centres undefined),-6.76% (inactive),–
CCOC(=O)c1ccc(NC(=O)Cn2cnc3cc(C)c(C)cc32)cc1,–,0.517 µM (active)
CC1CC[C@@]23CCC4(C)[C@@]5(C)CCC6C(C)(C)C(O)CC[C@@]6(C)C5C=C[C@@]4(OC2=O)C3C1C (some centres undefined),-7.31% (inactive),–
Cc1cc(=O)[nH]c(SCC(=O)N2c3ccccc3CC2C)n1 (centres undefined),-13.5% (inactive),–
COc1cc(OC)c2c(c1Cl)OC1(C2=O)C(O)=CC(=O)CC1C (centres undefined),-6.94% (inactive),–
O=C(NNc1ncnc2c1cnn2-c1ccccc1)c1ccco1,3% (inactive),–
CCOC(=O)C1=CCC(c2ccc(F)cc2)N(S(=O)(=O)c2ccc(C)cc2)C1 (centres undefined),–,18.4 µM (active)
CSc1nc(Nc2ccc(F)cc2)cc(-c2ccccc2)n1,–,23.1 µM (active)
CCCCC(=O)Nc1ccc2c(c1)OCCO2,-9.43% (inactive),–
c1ccc(-c2cc(-c3ccccc3)[nH]n2)cc1,-8.4% (inactive),–
Cc1c(CCO)c(=O)n(-c2ccccc2)n1S(=O)(=O)c1ccc(F)cc1,-27.5% (inactive),–
CCOc1cc2c(Cl)ncnc2c(OCC)c1OCC,-0.504% (inactive),–
O=C(c1cc(COc2c(F)cccc2F)on1)N1CCSCC1,-1.53% (inactive),–
CCN(c1ccccc1)S(=O)(=O)c1cccc(C(=O)NCc2ccccc2CN2CCOCC2)c1,–,18.4 µM (active)
CN(C)CCOc1ccc(Cl)cc1C(C)(C)C,-29% (inactive),–
Cc1noc(NS(=O)(=O)c2ccc(N/C=C/C(=O)c3ccccc3)cc2)c1C,-7.47% (inactive),–
CCC1=NN(C(=O)Cc2ccc([N+](=O)[O-])cc2)C(O)(c2ccc(Br)cc2)C1 (centres undefined),-5.88% (inactive),–
